# Laboratory results: PubChem BioAssay (NCATS)
# Records with an inconclusive call do not appear. A call without a number means that no potency is given here. Calls of active or inactive are those of the source. Calls follow the shape of the dose curve; as a rule, active = well fitted inhibition curve with a large enough effect; inconclusive = small, poorly fitted or top-dose-only effect; inactive = no such curve, though single readings can be large or run the other way.
# Assay: Primary qHTS for inhibitors of nuclear receptor binding SET domain protein 2 (NSD2) in an RCH-ACV wild type WT cells (2C) (AID 1645877); also: nearly all actives have a fitted effect of over 70% in size
# Conditions: RCH-ACV (leukaemia line) NSD2 WT (2C) viability, CellTiter-Glo, 72 h; series mostly up to 44.9 µM
# Potency is read from the fitted curve at half-maximal effect.
row,Structure (SMILES),Potency
1,Nc1ncnc2c1ncn2Cc1c(F)cccc1Cl,inactive
2,CN=C(N)NC(=O)Nc1c(C)cccc1C,inactive
3,CCN(CC)CCN,inactive
4,O=C1CCCc2c(O)cccc21,inactive
5,Cc1[nH]cnc1-c1ccc(Cl)cc1,inactive
6,CC(C)(C)c1ccc(O)c(O)c1,2.17 µM (active)
